PubChem BioAssay AID1159580 (chemical genetic matrix, 2015)
Where “and” joins values, the source holds several entries; their conditions need not be identical. Equal values may be shown once. Screen size: about 5,500 compounds; about 2,000 (36%) were called active. Roughly 18% stayed inconclusive and do not appear here. Cut-off read from the data, not from the text of the source: active = normalized growth mostly below about 0.91 (no sharp cut-off); inconclusive = no clear call, values can overlap the other calls; inactive = mostly above about 0.92. Some of the results follow.

Assay: chemical genetic growth profiling, strain panel (AID 1159580);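 note: tested at 20 µM; growth read once vehicle control cultures reached saturation at 30 °C; 1 = growth at the plate median or of vehicle wells; lower values mean less growth of the strain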
Conditions: S. cerevisiae deletion strains, growth OD

Measured: normalized growth

CC[C@H](CCC(C)[C@H]1CCC2C3CCC4C[C@@H](O)CC[C@]4(C)C3CC[C@@]21C)C(C)C (stereo partly drawn)
inactive: locus YAL013W, strain DEP1, stronger effect = lower value 1.01 | locus YAL021C, strain ccr4, stronger effect = lower value 0.968 | locus YAL026C, strain drs2, stronger effect = lower value 0.955 | locus YAL030W, strain snc1, stronger effect = lower value 0.985 | locus YBL061C, strain skt5, stronger effect = lower value 0.988 | locus YBR009C, strain hhf1, stronger effect = lower value 0.983 | locus YBR021W, strain FUR4, stronger effect = lower value 0.993 | locus YBR023C, strain chs3, stronger effect = lower value 0.988 | locus YBR171W, strain sec66, stronger effect = lower value 0.976 | locus YBR229C, strain ROT2, stronger effect = lower value 0.999 | locus YBR231C, strain swc5, stronger effect = lower value 1.01 | locus YBR279W, strain paf1, stronger effect = lower value 0.983 | locus YCL011C, strain gbp2, stronger effect = lower value 0.986 | locus YCL016C, strain dcc1, stronger effect = lower value 0.992 | locus YCL029C, strain bik1, stronger effect = lower value 1.03 | locus YCL061C, strain MRC1, stronger effect = lower value 0.99 | locus YCL069W, strain vba3, stronger effect = lower value 0.971 | locus YCR088W, strain abp1, stronger effect = lower value 0.988 | locus YDL005C, strain med2, stronger effect = lower value 0.975 | locus YDL035C, strain GPR1, stronger effect = lower value 1.01 | locus YDL040C, strain nat1, stronger effect = lower value 0.991 | locus YDL074C, strain BRE1, stronger effect = lower value 1 | locus YDL101C, strain DUN1, stronger effect = lower value 1.01 | locus YDL185W, strain tfp1, stronger effect = lower value 1.02 | locus YDL192W, strain arf1, stronger effect = lower value 1.02 | locus YDR001C, strain nth1, stronger effect = lower value 0.984 | locus YDR069C, strain doa4, stronger effect = lower value 0.977 | locus YDR101C, strain arx1, stronger effect = lower value 1.01 | locus YDR137W, strain rgp1, stronger effect = lower value 0.973 | locus YDR159W, strain sac3, stronger effect = lower value 0.975 | locus YDR162C, strain NBP2, stronger effect = lower value 1.02 | locus YDR195W, strain ref2 0.946 | locus YDR297W, strain sur2, stronger effect = lower value 0.993 | locus YDR318W, strain mcm21, stronger effect = lower value 1.01 | locus YDR334W, strain swr1, stronger effect = lower value 0.972 | locus YDR335W, strain msn5, stronger effect = lower value 0.984 | locus YDR388W, stronger effect = lower value 1.01 | locus YDR392W, strain spt3, stronger effect = lower value 0.932 | locus YDR502C, strain sam2, stronger effect = lower value 1.01 | locus YEL003W, strain gim4, stronger effect = lower value 0.991 | locus YEL037C, strain rad23, stronger effect = lower value 0.948 | locus YEL061C, strain CIN8 (second series), stronger effect = lower value 0.975 | locus YEL061C, strain CIN8, stronger effect = lower value 1.01 | locus YER015W, strain faa2, stronger effect = lower value 0.995 | locus YER016W, strain bim1, stronger effect = lower value 0.992 | locus YER110C, stronger effect = lower value 1.01 | locus YER111C, strain swi4, stronger effect = lower value 0.992 | locus YER155C, strain BEM2 (second series), stronger effect = lower value 0.987 | locus YER155C, strain BEM2, stronger effect = lower value 1.01 | locus YER167W, strain BCK2, stronger effect = lower value 1 | locus YFR010W, strain ubp6, stronger effect = lower value 0.964 | locus YGL078C, strain dbp3, stronger effect = lower value 1.02 | locus YGL086W, strain mad1, stronger effect = lower value 0.997 | locus YGL167C, strain pmr1, stronger effect = lower value 0.999 | locus YGL173C, strain kem1, stronger effect = lower value 0.999 | locus YGL227W, strain vid30, stronger effect = lower value 0.992 | locus YGL240W, strain doc1, stronger effect = lower value 0.988 | locus YGL248W, strain PDE1, stronger effect = lower value 1.01 | locus YGL253W, strain hxk2, stronger effect = lower value 0.997 | locus YGR135W, strain pre9, stronger effect = lower value 1.01 | locus YGR252W, strain gcn5, stronger effect = lower value 0.998 | locus YHR013C, strain ard1, stronger effect = lower value 0.968 | locus YHR027C, strain rpn1, stronger effect = lower value 0.982 | locus YHR030C, strain SLT2, stronger effect = lower value 1.01 and 1.06 | locus YHR079C, strain IRE1 (second series), stronger effect = lower value 1.01 | locus YHR079C, strain IRE1, stronger effect = lower value 1.03 | locus YHR094C, strain hxt1, stronger effect = lower value 1.01 | locus YHR129C, strain ARP1, stronger effect = lower value 1.01 | locus YHR142W, strain chs7, stronger effect = lower value 1.01 | locus YHR200W, strain rpn10, stronger effect = lower value 1.01 | locus YIL066C, strain RNR3, stronger effect = lower value 1.01 | locus YIL073C, strain SPO22, stronger effect = lower value 1.03 | locus YIL125W, strain kgd1, stronger effect = lower value 1.01 | locus YIR030C, strain dcg1, stronger effect = lower value 1 | locus YJL092W, strain hpr5, stronger effect = lower value 0.982 | locus YJL095W, strain BCK1 (second series), stronger effect = lower value 1 | locus YJL095W, strain BCK1, stronger effect = lower value 0.997 and 0.966 | locus YJL115W, strain asf1, stronger effect = lower value 0.982 | locus YJL129C, strain trk1, stronger effect = lower value 0.985 | locus YJL134W, strain LCB3, stronger effect = lower value 1 | locus YJL154C, strain vps35, stronger effect = lower value 0.978 | locus YJL164C, strain tpk1, stronger effect = lower value 0.997 | locus YJL166W, strain qcr8, stronger effect = lower value 1.06 | locus YJL168C, strain set2, stronger effect = lower value 1 | locus YJL187C, strain SWE1 (second series), stronger effect = lower value 1 | locus YJL187C, strain SWE1, stronger effect = lower value 0.981 | locus YJR043C, strain POL32, stronger effect = lower value 1.03 | locus YJR066W, strain TOR1, stronger effect = lower value 0.991
